Data taken from PMC7826789 (International Journal of Molecular Sciences, 2021).

Legend:
Details in all cases: Compound Concentration (nM):1000
EGFR(G719S) = system: EGFR(G719S)
[1] = system: EGFR(L747-E749del, A750P)
[2] = system: EGFR(L747-S752del, P753S)
EGFR(L747-T751del,Sins) = system: EGFR(L747-T751del,Sins)
EGFR(L858R) = system: EGFR(L858R)
EGFR(L858R,T790M) = system: EGFR(L858R,T790M)
EGFR(L861Q) = system: EGFR(L861Q)
EGFR(S752-I759del) = system: EGFR(S752-I759del)
EGFR(T790M) = system: EGFR(T790M)
EGFR = system: EGFR
EIF2AK1 = system: EIF2AK1
EPHA1 = system: EPHA1
EPHA2 = system: EPHA2
EPHA3 = system: EPHA3
EPHA4 = system: EPHA4
EPHA5 = system: EPHA5
EPHA6 = system: EPHA6
EPHA7 = system: EPHA7
EPHA8 = system: EPHA8
EPHB1 = system: EPHB1
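Note: KINOMEscan scanMAX binding as percent activity remaining versus control; lower means stronger binding.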

| Structure (SMILES) | Percent Control (EGFR(G719S)) [%] | Percent Control [1] [%] | Percent Control [2] [%] | Percent Control (EGFR(L747-T751del,Sins)) [%] | Percent Control (EGFR(L858R)) [%] | Percent Control (EGFR(L858R,T790M)) [%] | Percent Control (EGFR(L861Q)) [%] | Percent Control (EGFR(S752-I759del)) [%] | Percent Control (EGFR(T790M)) [%] | Percent Control (EGFR) [%] | Percent Control (EIF2AK1) [%] | Percent Control (EPHA1) [%] | Percent Control (EPHA2) [%] | Percent Control (EPHA3) [%] | Percent Control (EPHA4) [%] | Percent Control (EPHA5) [%] | Percent Control (EPHA6) [%] | Percent Control (EPHA7) [%] | Percent Control (EPHA8) [%] | Percent Control (EPHB1) [%] |
| --- | --- | --- | --- | --- | --- | --- | --- | --- | --- | --- | --- | --- | --- | --- | --- | --- | --- | --- | --- | --- |
| NS(=O)(=O)c1ccc(N/N=C2\C(=O)Nc3ccc(Cl)cc32)cc1 [GW280670X] | 100 | 100 | 100 | 100 | 100 | 100 | 87 | 87 | 100 | 100 | 100 | 100 | 100 | 100 | 96 | 100 | 100 | 100 | 100 | 100 |
| NS(=O)(=O)c1ccc(N/N=C2\C(=O)Nc3ccc(-c4cnco4)cc32)cc1 [GW276655] | 76 | 100 | 100 | 89 | 72 | 66 | 79 | 70 | 66 | 87 | 58 | 79 | 100 | 85 | 88 | 89 | 87 | 100 | 94 | 96 |
| COc1cc(/C=N/Nc2ncnc3[nH]ncc23)ccc1O [GW578748X] | 62 | 78 | 100 | 78 | 90 | 72 | 64 | 86 | 48 | 75 | 100 | 92 | 96 | 58 | 74 | 90 | 100 | 100 | 100 | 100 |
| Cl.O=C(Nc1ccc(Oc2ccc3[nH]c(NC(=O)c4ccco4)nc3c2)cc1)Nc1cc(C(F)(F)F)ccc1F [GW683134A] | 92 | 69 | 78 | 100 | 91 | 100 | 89 | 97 | 84 | 92 | 100 | 20 | 15 | 58 | 14 | 53 | 35 | 17 | 1.1 | 39 |
| Cl.O=S1CCN(Cc2ccc(-c3ccc4ncnc(Nc5ccc(OCc6ccccc6)c(F)c5)c4c3)o2)CC1 [GW576924A] | 2.2 | 1.3 | 5.9 | 42 | 0.3 | 100 | 0 | 1.4 | 46 | 0.5 | 100 | 100 | 100 | 100 | 95 | 100 | 100 | 100 | 95 | 100 |
| COc1ccccc1-c1cc(/C=C2\C(=O)Nc3ncc(Br)cc32)cc(Br)c1O [GW442130X] | 100 | 100 | 88 | 100 | 100 | 85 | 100 | 100 | 72 | 100 | 100 | 100 | 100 | 98 | 100 | 100 | 100 | 100 | 100 | 100 |
| COc1cc2ncn(-c3cc(O[C@H](C)c4ccccc4Cl)c(C(N)=O)s3)c2cc1OC [GSK237701A] | 69 | 100 | 86 | 87 | 100 | 79 | 97 | 100 | 75 | 100 | 92 | 100 | 100 | 100 | 72 | 100 | 83 | 88 | 89 | 81 |
| COc1cc(C)c(N(C)C(=O)CN(C)C)cc1Nc1nc(Nc2cccc(F)c2C(N)=O)c2cc[nH]c2n1 [GSK2219385] | 75 | 98 | 100 | 100 | 89 | 100 | 82 | 100 | 56 | 87 | 100 | 93 | 86 | 100 | 95 | 100 | 100 | 100 | 94 | 99 |
| COc1cccc(-c2c[nH]c3c(N/N=C/c4ccncc4)ncnc23)c1 [GW814408X] | 32 | 18 | 16 | 35 | 23 | 30 | 41 | 41 | 53 | 30 | 100 | 100 | 96 | 93 | 100 | 100 | 100 | 91 | 79 | 81 |
| COc1cc(N2CCN(C(C)C)CC2)ccc1Nc1nc(Nc2ccc(F)cc2C(=O)NC[C@@H](O)CO)c2cc[nH]c2n1 [GSK1392956A] | 87 | 83 | 71 | 94 | 73 | 7.6 | 60 | 86 | 4.4 | 76 | 100 | 91 | 94 | 70 | 100 | 100 | 72 | 100 | 100 | 100 |
| NS(=O)(=O)c1ccc(N/N=C2\C(=O)Nc3ccc(C(=O)NCc4ccncc4)cc32)cc1 [GW300657X] | 97 | 100 | 90 | 81 | 94 | 100 | 91 | 98 | 100 | 93 | 100 | 100 | 89 | 100 | 88 | 94 | 100 | 100 | 99 | 100 |
| Cl.c1ccc(Cc2nc3ccc(Nc4ncnc5ccccc45)cc3[nH]2)cc1 [GR269666A] | 0.6 | 41 | 70 | 37 | 36 | 100 | 9.8 | 71 | 100 | 5 | 100 | 100 | 100 | 100 | 100 | 100 | 100 | 100 | 100 | 100 |
| Nc1ncnc2occ(-c3ccc(NC(=O)Nc4cc(C(F)(F)F)ccc4F)cc3)c12 [GW770249X] | 87 | 88 | 93 | 100 | 100 | 96 | 79 | 89 | 80 | 100 | 100 | 40 | 13 | 19 | 5.4 | 15 | 29 | 6 | 1.1 | 14 |
| NS(=O)(=O)c1ccc(Nc2ncc(-c3ccccc3)o2)cc1 [GW572399X] | 100 | 68 | 100 | 100 | 88 | 96 | 100 | 100 | 92 | 88 | 100 | 100 | 100 | 100 | 97 | 100 | 100 | 84 | 81 | 91 |
| CN(C)CCNC(=O)Nc1ccc(N(C)c2ccnc(Nc3ccc(CS(C)(=O)=O)cc3)n2)cc1.Cl [GW830900A] | 97 | 73 | 79 | 100 | 83 | 60 | 100 | 100 | 64 | 95 | 88 | 76 | 89 | 85 | 100 | 90 | 100 | 81 | 78 | 78 |
| CCn1c(-c2nonc2N)nc2c(C#CC(C)(C)O)nc(OCCNC)cc21.Cl [GSK949675] | 100 | 92 | 100 | 100 | 100 | 100 | 100 | 100 | 85 | 96 | 100 | 100 | 100 | 100 | 100 | 98 | 100 | 100 | 100 | 100 |
| COc1ccc2cc(-c3c(-c4ccncc4)nc(-c4ccc(S(C)(=O)=O)cc4C)n3C)ccc2c1 [SB-633825] | 84 | 78 | 70 | 70 | 63 | 38 | 41 | 93 | 40 | 74 | 91 | 89 | 76 | 90 | 66 | 99 | 63 | 48 | 69 | 64 |
| CC(C)COC(=O)c1ccc2c(c1)/C(=C/Nc1ccc(S(N)(=O)=O)cc1)C(=O)N2 [GW416981X] | 32 | 62 | 48 | 60 | 15 | 100 | 8.8 | 100 | 95 | 13 | 100 | 100 | 100 | 100 | 94 | 100 | 100 | 100 | 100 | 100 |
| NS(=O)(=O)c1ccc(N/N=C2\C(=O)Nc3ccc(C(=O)NCCc4c[nH]cn4)cc32)cc1 [GW300660X] | 73 | 100 | 100 | 100 | 100 | 99 | 85 | 97 | 95 | 99 | 100 | 100 | 100 | 100 | 89 | 100 | 100 | 100 | 100 | 100 |
| CN1CCN(C(=O)c2ccc(NC(=O)Nc3ccc(N(C)c4ccnc(Nc5ccc(CS(C)(=O)=O)cc5)n4)cc3)cc2)CC1.Cl [GW830263A] | 100 | 99 | 78 | 100 | 92 | 55 | 92 | 100 | 54 | 100 | 100 | 56 | 85 | 79 | 85 | 99 | 76 | 92 | 89 | 87 |
